# Test results taken from PubChem BioAssay (EPA / NIEHS).
# Records with an inconclusive call do not appear. Calls of active or inactive are those of the source. How the source made its calls: active means hit-call score of the fitted dose curve at least 0.9, where 1 is the maximum; inconclusive means response in the unintended direction; inactive means score below 0.9.
# What was measured:
# [1] = target: human Vascular Endothelial Growth Factor Receptor 1 (VEGFR1), FLT1 (gene 2321) (UniProt P17948); test: NVS_ENZ_hVEGFR1: NovaScreen (NVS) Enzymatic Assay for human Vascular Endothelial Growth Factor Receptor 1 (VEGFR1) (AID 2283226)
# Procedure, shortened: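 Cell-free assay of recombinant human VEGFR1 kinase with substrate, measured 1 h after dosing; fluorescence with electrophoretic mobility-shift separation of substrate and product, referenced to DMSO; primary screen at 25 uM in duplicate, actives then run in concentration series.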
# [2] = target: human Vascular Endothelial Growth Factor Receptor 3 (VEGFR3), FLT4 (gene 2324) (UniProt P35916); test: NVS_ENZ_hVEGFR3: NovaScreen (NVS) Enzymatic Assay for human Vascular Endothelial Growth Factor Receptor 3 (VEGFR3) (AID 2283229)
# Procedure, shortened: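 Cell-free recombinant VEGFR3 kinase reaction with fluorescent substrate, read 1 h after dosing by electrophoretic mobility shift separation of substrate and product. Single-concentration duplicate screen at 25 uM, then concentration-response up to 50 uM; loss of activity versus DMSO.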
# [3] = target: human Vascular Endothelial Growth Factor Receptor 2 (VEGFR2), KDR (gene 3791) (UniProt P35968); test: NVS_ENZ_hVEGFR2: NovaScreen (NVS) Enzymatic Assay for human Vascular Endothelial Growth Factor Receptor 2 (VEGFR2) (AID 2283230)
# Procedure, shortened: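 Cell-free recombinant VEGFR2 kinase, fluorescent substrate with electrophoretic mobility-shift separation; read 1 h after dosing. Screened at 25 uM in duplicate, hits to concentration-response up to 50 uM; loss-of-signal versus DMSO.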
# Sequence of human Vascular Endothelial Growth Factor Receptor 3 (VEGFR3), FLT4 (gene 2324) (P35916 whole entry, looked up): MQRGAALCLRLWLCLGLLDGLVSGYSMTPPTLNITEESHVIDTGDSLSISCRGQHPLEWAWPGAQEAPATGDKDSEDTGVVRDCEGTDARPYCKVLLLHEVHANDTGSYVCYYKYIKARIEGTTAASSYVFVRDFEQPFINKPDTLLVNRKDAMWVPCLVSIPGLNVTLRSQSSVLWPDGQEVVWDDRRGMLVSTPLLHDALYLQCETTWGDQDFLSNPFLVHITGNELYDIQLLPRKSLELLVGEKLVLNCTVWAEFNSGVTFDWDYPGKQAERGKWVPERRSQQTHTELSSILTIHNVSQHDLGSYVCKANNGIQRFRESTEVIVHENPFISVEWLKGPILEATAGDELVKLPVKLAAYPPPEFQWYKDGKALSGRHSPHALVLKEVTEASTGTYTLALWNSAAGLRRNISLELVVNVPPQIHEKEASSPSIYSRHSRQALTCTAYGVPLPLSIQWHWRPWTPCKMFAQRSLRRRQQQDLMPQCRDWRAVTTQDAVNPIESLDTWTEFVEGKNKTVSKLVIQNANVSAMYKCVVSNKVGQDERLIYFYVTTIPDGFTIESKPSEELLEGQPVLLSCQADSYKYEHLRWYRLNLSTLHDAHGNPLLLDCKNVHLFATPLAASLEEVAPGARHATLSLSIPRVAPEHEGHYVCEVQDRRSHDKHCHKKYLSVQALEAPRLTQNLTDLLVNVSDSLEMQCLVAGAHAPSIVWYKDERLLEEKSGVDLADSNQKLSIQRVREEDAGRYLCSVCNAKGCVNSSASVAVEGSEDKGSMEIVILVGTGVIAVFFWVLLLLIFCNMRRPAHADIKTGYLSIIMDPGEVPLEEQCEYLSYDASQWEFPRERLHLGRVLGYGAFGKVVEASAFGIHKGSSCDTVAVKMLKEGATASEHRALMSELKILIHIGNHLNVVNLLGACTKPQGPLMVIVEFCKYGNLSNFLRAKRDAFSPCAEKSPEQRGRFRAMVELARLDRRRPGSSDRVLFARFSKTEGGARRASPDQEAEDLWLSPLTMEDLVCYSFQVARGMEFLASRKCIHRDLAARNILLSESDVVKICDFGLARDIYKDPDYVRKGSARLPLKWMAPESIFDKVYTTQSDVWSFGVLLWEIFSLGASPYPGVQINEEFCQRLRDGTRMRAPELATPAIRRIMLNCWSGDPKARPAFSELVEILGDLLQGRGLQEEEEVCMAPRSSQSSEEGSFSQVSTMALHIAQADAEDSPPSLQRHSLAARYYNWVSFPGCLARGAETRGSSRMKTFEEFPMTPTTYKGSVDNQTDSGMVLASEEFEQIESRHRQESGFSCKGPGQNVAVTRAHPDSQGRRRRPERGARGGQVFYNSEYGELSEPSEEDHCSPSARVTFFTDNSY
# Sequence of human Vascular Endothelial Growth Factor Receptor 2 (VEGFR2), KDR (gene 3791) (P35968 whole entry, looked up): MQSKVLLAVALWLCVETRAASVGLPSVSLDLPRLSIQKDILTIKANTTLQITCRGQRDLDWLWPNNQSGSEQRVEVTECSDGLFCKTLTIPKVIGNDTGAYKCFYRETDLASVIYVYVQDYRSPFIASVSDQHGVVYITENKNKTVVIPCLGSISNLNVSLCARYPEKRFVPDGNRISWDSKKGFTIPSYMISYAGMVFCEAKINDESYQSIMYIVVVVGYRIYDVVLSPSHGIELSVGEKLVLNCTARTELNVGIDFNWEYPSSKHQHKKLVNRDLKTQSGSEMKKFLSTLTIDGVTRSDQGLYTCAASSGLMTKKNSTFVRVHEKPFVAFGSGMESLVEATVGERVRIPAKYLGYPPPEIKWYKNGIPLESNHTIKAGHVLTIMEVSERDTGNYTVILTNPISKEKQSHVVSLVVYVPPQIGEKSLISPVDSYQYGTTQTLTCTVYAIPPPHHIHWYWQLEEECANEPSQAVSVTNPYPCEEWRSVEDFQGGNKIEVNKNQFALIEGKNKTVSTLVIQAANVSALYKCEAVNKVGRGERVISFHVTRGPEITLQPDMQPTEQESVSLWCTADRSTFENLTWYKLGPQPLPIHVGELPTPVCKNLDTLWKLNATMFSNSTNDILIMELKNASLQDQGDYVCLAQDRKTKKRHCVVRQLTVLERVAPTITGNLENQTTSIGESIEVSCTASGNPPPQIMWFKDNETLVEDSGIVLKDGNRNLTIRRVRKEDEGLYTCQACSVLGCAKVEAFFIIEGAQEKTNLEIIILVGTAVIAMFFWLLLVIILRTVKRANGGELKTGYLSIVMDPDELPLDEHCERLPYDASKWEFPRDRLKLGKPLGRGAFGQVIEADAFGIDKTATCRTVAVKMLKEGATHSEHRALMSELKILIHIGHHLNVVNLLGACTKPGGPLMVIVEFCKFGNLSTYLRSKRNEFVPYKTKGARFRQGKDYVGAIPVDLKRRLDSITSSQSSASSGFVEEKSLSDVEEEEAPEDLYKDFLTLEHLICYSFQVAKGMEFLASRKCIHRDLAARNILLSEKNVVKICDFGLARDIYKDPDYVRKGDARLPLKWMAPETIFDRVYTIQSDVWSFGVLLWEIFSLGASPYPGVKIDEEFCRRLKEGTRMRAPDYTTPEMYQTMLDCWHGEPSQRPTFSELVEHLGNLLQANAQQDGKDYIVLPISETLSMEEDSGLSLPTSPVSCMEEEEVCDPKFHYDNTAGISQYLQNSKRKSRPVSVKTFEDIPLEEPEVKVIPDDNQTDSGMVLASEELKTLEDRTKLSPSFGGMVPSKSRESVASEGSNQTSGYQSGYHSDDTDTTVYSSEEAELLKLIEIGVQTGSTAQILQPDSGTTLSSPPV
# Sequence of human Vascular Endothelial Growth Factor Receptor 1 (VEGFR1), FLT1 (gene 2321) (P17948 whole entry, looked up): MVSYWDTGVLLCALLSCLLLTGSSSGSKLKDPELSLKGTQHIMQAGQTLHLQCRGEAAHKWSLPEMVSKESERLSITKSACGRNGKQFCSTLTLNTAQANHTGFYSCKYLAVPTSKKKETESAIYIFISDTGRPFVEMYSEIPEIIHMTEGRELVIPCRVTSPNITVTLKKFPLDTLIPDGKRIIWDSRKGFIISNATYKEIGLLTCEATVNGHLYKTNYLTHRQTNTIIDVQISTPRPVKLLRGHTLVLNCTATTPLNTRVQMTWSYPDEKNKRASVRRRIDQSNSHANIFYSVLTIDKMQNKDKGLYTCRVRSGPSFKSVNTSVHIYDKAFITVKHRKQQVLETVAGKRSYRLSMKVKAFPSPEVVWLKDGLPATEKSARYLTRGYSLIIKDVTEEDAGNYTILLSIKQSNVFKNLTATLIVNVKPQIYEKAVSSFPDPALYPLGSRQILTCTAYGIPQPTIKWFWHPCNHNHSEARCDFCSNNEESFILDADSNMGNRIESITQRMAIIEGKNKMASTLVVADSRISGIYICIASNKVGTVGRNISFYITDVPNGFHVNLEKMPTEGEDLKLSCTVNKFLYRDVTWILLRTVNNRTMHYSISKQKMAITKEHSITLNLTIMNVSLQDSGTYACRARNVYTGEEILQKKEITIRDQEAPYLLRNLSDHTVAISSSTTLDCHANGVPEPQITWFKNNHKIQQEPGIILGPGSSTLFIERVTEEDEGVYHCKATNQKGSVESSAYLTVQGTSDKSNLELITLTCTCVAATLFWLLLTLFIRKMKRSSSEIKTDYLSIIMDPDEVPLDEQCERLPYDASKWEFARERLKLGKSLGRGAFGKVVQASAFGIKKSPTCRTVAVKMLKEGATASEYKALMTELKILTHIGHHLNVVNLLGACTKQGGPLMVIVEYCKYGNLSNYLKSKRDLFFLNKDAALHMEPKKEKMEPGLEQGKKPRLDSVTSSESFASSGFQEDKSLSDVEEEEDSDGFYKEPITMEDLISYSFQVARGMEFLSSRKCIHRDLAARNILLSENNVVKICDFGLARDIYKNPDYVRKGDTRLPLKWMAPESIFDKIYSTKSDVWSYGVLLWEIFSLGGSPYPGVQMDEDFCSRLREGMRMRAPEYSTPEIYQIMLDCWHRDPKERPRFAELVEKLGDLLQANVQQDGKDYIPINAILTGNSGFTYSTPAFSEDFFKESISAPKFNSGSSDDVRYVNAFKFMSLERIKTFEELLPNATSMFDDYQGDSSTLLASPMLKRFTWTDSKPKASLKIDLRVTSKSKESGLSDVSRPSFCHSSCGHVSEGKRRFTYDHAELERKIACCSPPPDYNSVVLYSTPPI
structure (smiles),measurement,setting,value
CCCN(CCC)c1c([N+](=O)[O-])cc(S(N)(=O)=O)cc1[N+](=O)[O-],outcome,[1],inactive
COc1cnc(OC)n2nc(NS(=O)(=O)c3c(OCC(F)F)cccc3C(F)(F)F)nc12,outcome,[1],inactive
N#Cc1cc(Br)c(O)c(Br)c1,outcome,[2],inactive
CCNc1nc(Cl)nc(NC(C)C)n1,outcome,[2],inactive
CO/C=C(/C(=O)OC)c1ccccc1Oc1cc(Oc2ccccc2C#N)ncn1,outcome,[3],inactive
C=CCC1=C(C)C(OC(=O)C2C(C=C(C)C)C2(C)C)CC1=O (stereo unspecified),outcome,[3],inactive
